Inconclusive results are not listed. Where a structure was tested more than once in an assay, its records may differ in their call. Calls of active or inactive are those of the source. Rule for the calls: active = hit-call score of the fitted dose curve at least 0.9, where 1 is the maximum; inconclusive = response in the unintended direction; inactive = score below 0.9.

Eight compounds from PubChem BioAssay (EPA / NIEHS) can be followed below.

In the assay the target is Collagenase 3 (Homo sapiens) (UniProt P45452). Description: NVS_ENZ_hMMP13: NovaScreen (NVS) Enzymatic Assay for human Matrix Metalloproteinase-13 (MMP13) (AID 2283182). In a few lines: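 Recombinant MMP13 cleaving fluorescent substrate, cell-free, measured 1 h after dosing. Primary duplicate screen at 25 uM; actives tested in concentration-response up to 50 uM; loss of signal relative to DMSO.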
Consider `Oc1ccc(C(c2ccc(O)cc2)C(Cl)(Cl)Cl)cc1`, for which the call was inactive.
Regarding `S=C([S-])NCCNC(=S)[S-].[Mn+2]`, the AC50 is 6.6 µM (active).
On the same count and under the same terms, the result for `N[C@@H](Cc1cc(I)c(Oc2ccc(O)c(I)c2)c(I)c1)C(=O)O` reads 5.14 µM (active).
In the case of `CC(C)(c1ccc(O)cc1)c1ccc(O)cc1`, the outcome was inactive.
For `S=C(S)NCCNC(=S)S.[Mn+2].[S-]C([S-])=NCCN=C([S-])[S-].[Zn+2]`, the half-maximal activity concentration (AC50) is 16.2 µM (active) and the compound was called inactive.
As to `CCOC(=O)[C@H](C)Oc1ccc(Oc2nc3ccc(Cl)cc3o2)cc1`, the result was inactive.
On the same count and under the same terms, for `C=CCOC(Cn1ccnc1)c1ccc(Cl)cc1Cl` (centres undefined) the value was “inactive”.
On the same count and under the same terms, for `CCOC(=O)C(C)Oc1ccc(Oc2nc3ccc(Cl)cc3o2)cc1` (centres undefined) the value was “inactive”.

One may read the AC50 as the midpoint of the concentration-response curve, whichever way the signal moves.
